Key:
Experiment in all cases: PBM binding z-score (relative to random genomic background probes); higher = stronger binding; sequences stand for … in GC…GCGATTGACAGCGTAGAATGAAGG
[1] = tested on: PPARg:RXRa DBDmut IVT, anti-RXR (DBD mutation: RXRa K156A/R161A, NR concentration 270 nM, RXRa partner concentration 90 nM)
Summary of the method: (§1)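 Binding z-scores were set against random background probes. The data came from custom Agilent 4×180K protein-binding microarrays carrying double-stranded probes with 34-nt variable regions, incubated 1 h with ligand-free nuclear receptor dimers. Partner-specific antibodies detected binding, and scanned fluorescence was regression-normalized.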

[2] = tested on: PPARg:RXRa IVT, anti-PPARg (NR concentration 270 nM, RXRa partner concentration 90 nM)
Summary of the method: as §1

[3] = tested on: PPARg DBDmut:RXRa IVT, anti-PPARg (DBD mutation: PPARg1 K132A/R137A, NR concentration 270 nM, RXRa partner concentration 90 nM)
Summary of the method: as §1

[4] = tested on: PPARg DBDmut IVT, anti-PPARg (DBD mutation: PPARg1 K132A/R137A, NR concentration 270 nM)
Summary of the method: as §1

[5] = tested on: PPARg homodimer (NR concentration 180 nM)
Summary of the method: as §1

[6] = tested on: PXR:RXRa (NR concentration 270 nM, RXRa partner concentration 90 nM)
Summary of the method: as §1

[7] = tested on: PXR homodimer (NR concentration 270 nM)
Summary of the method: as §1

[8] = tested on: RARa:RXR (NR concentration 270 nM, RXRa partner concentration 90 nM)
Summary of the method: as §1

[9] = tested on: RARa homodimer (NR concentration 270 nM)
Summary of the method: as §1

[10] = tested on: RARb:RXRa (NR concentration 270 nM, RXRa partner concentration 90 nM)
Summary of the method: as §1

| Sequence | PBM binding z-score [1] | PBM binding z-score [2] | PBM binding z-score [3] | PBM binding z-score [4] | PBM binding z-score [5] | PBM binding z-score [6] | PBM binding z-score [7] | PBM binding z-score [8] | PBM binding z-score [9] | PBM binding z-score [10] |
| --- | --- | --- | --- | --- | --- | --- | --- | --- | --- | --- |
| TCTAGTAGATCAAGCAGGTTAAGAAAGCCTGAGT | 1.47 | 0.398 | -0.251 | -0.0304 | 0.0496 | 0.277 | -0.142 | 0.334 | -0.0896 | -0.149 |
| CCAGACAGGTTAAAGGTAACTCAGTCTGGTACGC | 0.728 | 1.86 | -0.35 | -0.757 | 1.24 | 2.15 | -0.196 | 3.52 | 0.287 | 1.69 |
| ATCTCTCGGTAAAGTTCAGTGAAAGATCGATAGA | 0.0239 | 0.915 | 0.801 | 1.45 | 1.63 | 2.11 | 1.75 | 1.59 | 1.08 | 2.84 |
| TCTTGTAGAACAAGCAGGTTAAGAAAGCCTGAGT | 1.62 | 0.593 | 0.632 | -0.0834 | -0.0982 | 0.365 | 0.0921 | 0.607 | -0.498 | 0.0626 |
| TCTACAGGGTCAAAGGCCAGAGTACGAATGTCGA | 2.69 | 4.11 | 0.545 | 0.757 | 1.6 | 4.1 | 0.202 | 5.76 | 0.385 | 4.29 |
| CCTACTGGGCCAAAGGTCATTGAATCCAATGCTC | 5.12 | 6.72 | -0.082 | 0.0276 | 3.57 | 5.26 | 1.68 | 5.79 | 0.758 | 4.52 |
| TCTGACAGGTGAAGGTAACTCAGGTACGCAGTCG | 2.21 | 1.39 | 0.246 | -0.0142 | 0.45 | 0.483 | -0.371 | 0.82 | 0.0675 | 1.28 |
| ACTAGCAGGCCAAGTTGGGGTCACTCAAACAAAG | 1.25 | 2.36 | -0.0232 | -0.538 | 2.25 | 5.29 | 1.2 | 5.79 | -0.0777 | 3.14 |
| TGAATGAGGTTAAAGATCAAGGAACGTGGCGTCG | 1.88 | 3.3 | 0.538 | 0.468 | 0.301 | 2.23 | -0.137 | 3.64 | 0.0967 | 2.11 |
| TCAGACAGGTGAAGGTAACCCAGGTACGCAGTCG | 2.61 | 2.16 | 0.501 | -0.304 | 0.633 | 0.747 | 0.22 | 0.961 | 0.035 | 1.44 |
| GCGACTGGGCCAAAGCAGGTTACCATAAGGTTGG | 2.12 | 1.67 | -1.03 | -0.738 | -0.482 | -0.203 | -0.655 | 0.347 | -0.649 | -0.0107 |
| TCATATAGGTAAATGCAAGGTGAAAGTCCGATCT | 4.1 | 3 | 0.862 | 1.12 | 1.16 | 1.03 | 0.736 | 1.86 | 0.975 | 1.19 |

Source: the supplement of paper PMC6555819
